“And” between values parts separate entries of the source, which are not always exact repeats. Equal entries are not always repeated. Some compounds were tested as several samples or in several runs, with calls that do not always agree. The source made the active and inactive calls. How the source made its calls: active means hit-call score of the fitted dose curve at least 0.9, where 1 is the maximum; inactive means score below 0.9.
The molecules below were run on TIMP metallopeptidase inhibitor 1 (TIMP1), TIMP1 (gene 7076) (assay: BSK_hDFCGF_TIMP1: BioMAP Diversity Plus: hDFCGF Assay for TIMP metallopeptidase inhibitor 1 (TIMP1) Biomarker Activity (AID 2283062)). Conditions: primary human foreskin fibroblasts; actives raise or lower the signal.
Description: BSK_hDFCGF is a cell-based, multiplexed-readout assay that uses foreskin fibroblast, a human skin primary cell, with measurements taken at 24 hours after chemical dosing in a 96-well plate.BSK_hDFCGF_TIMP1 is an assay component measured in the BSK_hDFCGF assay. It measures TIMP-1 antibody related to regulation of gene expression using ELISA technology.Data from the assay component BSK_hDFCGF_TIMP1 was analyzed into 1 assay endpoint. This assay endpoint, BSK_hDFCGF_TIMP1, was analyzed with bidirectional fitting relative to DMSO as the negative control and baseline of activity. Using a type of binding reporter, gain or loss-of-signal activity can be used to understand changes in the signaling as they relate to the gene TIMP1. Furthermore, this assay endpoint can be referred to as a primary readout, because this assay has produced multiple assay endpoints where this one serves a signaling function. To generalize the intended target to other relatable targets, this assay endpoint is annotated to the protease inhibitor intended target family, where the subfamily is metalloproteinase inhibitor.
The levels of cell surface (or secreted, indicated by the prefix "s") biomarker endpoints were measured by ELISA. Overt cytotoxicity to cells in confluent adherent cultures (all systems other than the BT system) was assessed by measuring total protein levels using sulforhodamine B (SRB) staining in parallel cultures at the time of biomarker measurements, indicated as SRB endpoints. For proliferation assays for adherent cell types, individual cell types are cultured at sub-confluence and relative cell numbers quantified by SRB staining at time points optimized for each system (48 h: 3C and CASM3C systems; 72 h: BT and HDF3CGF systems; 96 h: SAg system). SRB was performed by staining cells with 0.1% SRB after fixation with 10% TCA and reading wells at 560 nm.Viability and proliferation of PBMC (T cells) was quantified by Alamar Blue reduction for the SAg and BT systems. For PBMC viability (referred to as PBMC Cytotoxicity within the assay endpoint names), cells were plated (75,000/well in a 96-well plate) and then chemical samples added for 1 h before addition of activators, SEB and TSST-1 (20 ng/mL final concentration each). Cells were incubated for 90 h. Then, Alamar Blue (20 uL/well) (Invitrogen, Cat DAL1100) was added for 6 h, and the plates were read with a fluorescence microplate reader at 546/580 nm (excitation/emission). For PBMC proliferation, cells were plated and activated as above but incubated for only 16 h prior to addition of Alamar Blue. Plates were read after 6 h.
`C=CC(F)(F)C(F)(F)C(F)(F)C(F)(F)C(F)(F)C(F)(F)C(F)(F)C(F)(F)F` was tested, and the outcome was “inactive”.
`OCCCC(F)(F)C(F)(F)C(F)(F)F` was tested, and the outcome was “inactive”.
For `COC(=O)CCC(F)(F)C(F)(F)C(F)(F)C(F)(F)F`, the outcome was “inactive”.
`FC(F)(F)C(F)(F)C(F)(F)C(F)(F)C(F)(F)C(F)(F)C(F)(F)I` was tested, and the outcome was “inactive”.
`Cc1ccc(S(=O)(=O)OCC(F)(F)C(F)(F)C(F)(F)C(F)(F)C(F)(F)C(F)F)cc1` was tested, and the outcome was “inactive”.
For `OCCCC(F)(F)C(F)(F)C(F)(F)C(F)(F)C(F)(F)C(F)(F)C(F)(F)F`, the AC50 was 14.6 µM (active) and 14.4 µM (active).
`FC(F)(F)C(F)(F)C(F)(F)C(F)(F)CCI` was tested, and the outcome was “inactive”.
`Oc1ccc(Nc2ccccc2)cc1` was tested, and the outcome was “inactive”.
With `FC(F)(Br)C(F)(F)C(F)(F)C(F)(F)C(F)(F)C(F)(F)Br` the outcome was “inactive”.
In the case of `FC(F)(I)C(F)(F)C(F)(F)C(F)(F)I`, the AC50 is reported as 45.3 µM (active) and 46.7 µM (active) and 47.2 µM (active).
`FC(F)(F)C(F)(F)CNCC(F)(F)C(F)(F)F` was tested, and the outcome was “inactive”.
For `CCc1c(Br)c(Br)c(Br)c(Br)c1Br`, the outcome was “inactive”.
In the case of `O=C(O)C(F)(F)C(F)(F)C(F)(F)C(F)(F)C(F)(F)C(F)(F)C(F)(F)C(F)(F)C(F)(F)C(F)(F)C(F)(F)C(F)(F)F`, the outcome is reported as “inactive”.
In the case of `O=C(O)C(F)(F)C(F)(F)C(F)(F)F`, the outcome is reported as “inactive”.
With `CC(=O)Nc1ccc(N=Nc2cc(C)ccc2O)cc1` the outcome was “inactive”.
With `OCC(F)(F)C(F)(F)C(F)(F)C(F)(F)C(F)(F)C(F)F` the outcome was “inactive”.
For `O=C(O)C(F)(F)C(F)(F)C(F)(F)C(F)(F)C(F)(F)C(F)(F)C(F)(F)C(F)(F)C(F)(F)C(F)(F)C(F)(F)C(F)(F)C(F)(F)F`, the outcome was “inactive”.
With `FC(F)(F)C(F)(F)C(F)(F)N(C(F)(F)C(F)(F)C(F)(F)F)C(F)(F)C(F)(F)C(F)(F)F` the outcome was “inactive”.
For `O=C(O)C(F)(F)C(F)(F)C(F)(F)C(F)(F)C(F)(F)C(F)(F)C(F)(F)C(F)(F)Cl`, the outcome was “inactive” and the AC50 was 30 µM (active).
With `C=C(C)C(=O)OCCC(F)(F)C(F)(F)C(F)(F)C(F)(F)C(F)(C(F)(F)F)C(F)(F)F` the outcome was “inactive”.
For `C=CC(=O)OCC(F)(F)C(F)(F)C(F)(F)C(F)(F)COC(=O)C=C`, the AC50 was 8.88 µM (active) and 9.2 µM (active).
`O=C(O)C(F)(OC(F)(F)C(F)(OC(F)(F)C(F)(F)C(F)(F)F)C(F)(F)F)C(F)(F)F` (stereo not given) was tested, and the outcome was “inactive”.
In the case of `OCC(F)(F)C(F)(F)C(F)(F)C(F)(F)C(F)(F)C(F)(F)F`, the outcome is reported as “inactive”.
`CCN(CC)c1ccc2c(C)cc(=O)oc2c1` was tested, and the outcome was “inactive”.
With `C#C[C@]1(O)CC[C@H]2[C@@H]3CCc4cc(OC)ccc4[C@H]3CC[C@@]21C` the outcome was “inactive”.
With `CS(C)(=O)=O` the outcome was “inactive”.
With `CCCCC(CC)COP(=O)(O)OCC(CC)CCCC` (stereo not given) the AC50 was 30.8 µM (active) and the outcome was “inactive”.
For `CCCCCCCCC(F)(F)C(F)(F)C(F)(F)C(F)(F)C(F)(F)C(F)(F)F`, the outcome was “inactive”.
`FC(F)(F)C(F)(F)C(F)(F)C(F)(F)C(F)(F)C(F)(F)C(F)(F)C(F)(F)CCS` was tested, and the outcome was “inactive”.
With `O=C(O)C(F)(F)C(F)(F)C(F)F` the outcome was “inactive”.
With `OCC(F)(F)C(F)(F)C(F)(F)C(F)F` the outcome was “inactive”.
With `O=C(O)C(F)(F)C(F)(F)C(F)(F)C(F)(F)C(F)(F)C(F)(F)C(F)(F)C(F)(F)C(F)(F)C(F)F` the outcome was “inactive”.
In the case of `CCCCCCCOC(=O)c1ccccc1C(=O)OCCCCCCC`, the outcome is reported as “inactive”.
For `C=CC(F)(F)C(F)(F)C(F)(F)C(F)(F)C(F)(F)C(F)(F)C(F)(F)C(F)(F)C=C`, the outcome was “inactive”.
With `CO[Si](OC)(c1ccccc1)c1ccccc1` the outcome was “inactive”.
In the case of `CCCCCCC(C)OC(=O)CCCCC(=O)OC(C)CCCCCC` (stereo not given), the outcome is reported as “inactive”.
For `O=P(O)(O)OCCC(F)(F)C(F)(F)C(F)(F)C(F)(F)C(F)(F)C(F)(F)F`, the outcome was “inactive”.
For `FC(F)(F)C(F)(F)C(F)(F)CI`, the outcome was “inactive”.

Reference: PubChem BioAssay (EPA / NIEHS)
